From the supplement of paper PMC6607015
Structures can show the parent of a compound that is named as a salt.

Key:
Details in all cases: compound concentration in added solution (µM; 5 µl added to 20 µl cells): 10; 18 h
A431 [1] = experiment: LBPA endosome anti-LBPA integrated intensity (sum per cell), Z-score; higher = more LBPA staining
Outline: (§1)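 HeLa MZ or A431 cells (3,500/well in 20 µl) were seeded onto 5 µl of 10 µM compound solution in duplicate 384-well imaging plates, incubated 18 h, then fixed in 4% PFA. Cells were stained with 6C4 anti-LBPA antibody, filipin, propidium iodide and CellTracker green, and four 20× images were taken per well. MetaXpress segmentation gave per-cell integrated LBPA or filipin intensity, either whole-cell or within LBPA endosomes. Values are Z-scores normalised in AcuityXpress.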

HeLa MZ [2] = experiment: as above
Outline: as §1

A431 [3] = experiment: whole-cell filipin (free cholesterol) integrated intensity, Z-score; higher = more cholesterol staining
Outline: as §1

HeLa MZ [4] = experiment: as above
Outline: as §1

A431 [5] = experiment: filipin (cholesterol) integrated intensity within LBPA endosomes, Z-score; higher = more cholesterol in LBPA endosomes
Outline: as §1

HeLa MZ [6] = experiment: as above
Outline: as §1

SMILES	LBPA endosome anti-LBPA integrated intensity (z-score) (A431 [1])	LBPA endosome anti-LBPA integrated intensity (z-score) (HeLa MZ [2])	whole-cell filipin (z-score) (A431 [3])	whole-cell filipin (z-score) (HeLa MZ [4])	filipin (z-score) (A431 [5])	filipin (z-score) (HeLa MZ [6])
Cc1c(NC(C)C)c(=O)n(-c2ccccc2)n1C [Isopyrin hydrochloride]	-0.574	-1.29	-0.495	-0.424	-0.515	-0.531
CCCC1C(=O)N2C(N(C)C)=Nc3ccc(C)cc3N2C1=O (stereo not given) [Azapropazone]	-0.356	–	0.0445	–	-0.348	–
CC1(C)[C@@H](OC(=O)CCC(=O)O)CC[C@]2(C)[C@H]3C(=O)C=C4[C@@H]5C[C@@](C)(C(=O)O)CC[C@]5(C)CC[C@@]4(C)[C@]3(C)CC[C@@H]12 [Carbenoxolone disodium salt]	-0.362	0.399	-0.0877	0.214	-0.408	-0.356
CC(NCCc1ccc(O)cc1)C(O)c1ccc(O)cc1 (stereo not given) [Ritodrine hydrochloride]	-0.357	0.237	-0.158	-0.199	-0.481	-0.491
COC(=O)Nc1nc2cc([S+]([O-])c3ccccc3)ccc2[nH]1 (stereo not given) [Oxfendazol]	-0.637	–	-0.236	–	-0.364	–
Clc1ccc(Cn2c(CN3CCCC3)nc3ccccc32)cc1 [Clemizole hydrochloride]	0.145	0.955	0.228	-0.285	0.0324	-0.147
CN1C(C)(C)CCCC1(C)C [Pempidine tartrate]	-0.407	–	-0.191	–	-0.313	–
NS(=O)(=O)c1cc2c(cc1Cl)NC(C(Cl)Cl)NS2(=O)=O (stereo not given) [Trichlormethiazide]	-0.262	0.0655	-0.129	-0.0923	-0.393	-0.381
C=C(NC(=O)C(=C)NC(=O)c1csc(C2=N[C@@H]3c4csc(n4)[C@H]4NC(=O)c5csc(n5)[C@H]([C@](C)(O)[C@@H](C)O)NC(=O)[C@H]5CSC(=N5)/C(=C/C)NC(=O)[C@H]([C@@H](C)O)NC(=O)c5csc(n5)[C@]3(CC2)NC(=O)[C@H](C)NC(=O)C(=C)NC(=O)[C@H](C)NC(=O)[C@H]([C@@H](C)CC)N[C@@H]2C=Cc3c([C@H](C)O)cc(nc3[C@H]2O)C(=O)O[C@@H]4C)n1)C(N)=O [Thiostrepton]	–	-0.253	–	-0.786	–	-0.596
O=C(O)c1cc(=O)c2c(OCC(O)COc3cccc4oc(C(=O)O)cc(=O)c34)cccc2o1 [Cromolyn disodium salt]	-0.474	-0.0857	-0.438	-0.156	-0.425	-0.474
Nc1nc2n[nH]nc2c(=O)[nH]1 [Azaguanine-8]	-0.399	–	-1.15	–	-0.438	–
C1CCC(C(CC2CCCCN2)C2CCCCC2)CC1 (stereo not given) [Perhexiline maleate]	–	-0.192	–	0.438	–	2.62
COC(=O)Nc1nc2cc(C(=O)c3ccc(F)cc3)ccc2[nH]1 [Flubendazol]	-0.354	–	-0.303	–	-0.305	–
CN(Cc1cnc2nc(N)nc(N)c2n1)c1ccc(C(=O)N[C@@H](CCC(=O)O)C(=O)O)cc1 [Methotrexate]	-0.383	–	0.354	–	-0.754	–
CC(C)(C)CC(C)(C)c1ccc(OCCOCC[N+](C)(C)Cc2ccccc2)cc1 [Benzethonium chloride]	–	1.55	–	-0.53	–	0.517
O=C(CCCCC(=O)Nc1c(I)cc(I)c(C(=O)O)c1I)Nc1c(I)cc(I)c(C(=O)O)c1I [Iodipamide]	-0.326	-0.366	-0.456	-0.377	-0.385	-0.472
CC(=O)OCC(=O)[C@@]1(OC(C)=O)[C@@H](C)C[C@H]2[C@@H]3C[C@H](F)C4=CC(=O)C=C[C@]4(C)[C@@]3(F)[C@@H](O)C[C@@]21C [Diflorasone Diacetate]	-0.283	-0.262	-0.254	-0.816	-0.354	-0.539
CCCCNc1ccc(C(=O)OCCN(C)C)cc1 [Tetraca? hydrochloride]	-0.207	0.761	-0.403	-0.308	-0.238	0.182
CCOC(=O)Nc1ccc2c(c1)N(C(=O)CCN1CCOCC1)c1ccccc1S2 [Moricizine hydrochloride]	-0.59	0.328	-0.0401	0.0759	-0.436	0.233
O=C(CCCCCCC(=O)Nc1ccccc1)NO [Vorinostat]	0.0566	–	1.83	–	-0.414	–
